Assay [1] in a line: P-glycoprotein substrates identified in KB-8-5-11 adenocarcinoma cell line, qHTS therapeutic library screen (AID 1346987). Note: nearly all actives have a fitted effect of over 65% in size. Note: potency is the fitted concentration of half-maximal effect. A digest of the protocol:
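Compounds are pinned in dose-response onto KB-8-5-11 cells (500 cells/well, colchicine-free medium) and left 72 h at 37 degree C. CellTiter-Glo luminescence then yields AC50 values.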

A short description of assay [2]: NS1 protein of Zika virus - qHTS assay to identify small molecule inhibitors in human HEK 293 cells (AID 1347053).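 Note: series mostly up to about 46 µM; plate controls were infected untreated cells for no effect and uninfected cells for full effect; nearly all actives have a fitted effect of over 55% in size.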 The gist of the method: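 Read-out is a two-antibody TR-FRET for ZIKV NS1, normalized between uninfected cells and infected cells. Compound added 1 h before MR766 infection at MOI 0.5; human HEK 293 cells incubated 24 h, 37 C.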
Assay [3] in a line: qHTS of pediatric cancer cell lines to identify multiple opportunities for drug repurposing: Primary screen for TC32 cells (AID 1347089). Note: % is set by controls: 0 for no effect and ±100 for the full control effect; nearly all actives have a fitted effect of over 60% in size. The gist of the method: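 Measured quantity: luminescence from CellTiter-Glo, reflecting metabolically active TC32 cells following 48 h of compound. Curves came straight from multi-point titrations, with 8 or 11 points in primary and 11 in confirmatory screening.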
Background: qHTS replaces the single test concentration by a dilution series.

Assay [4] can be described thus: qHTS of pediatric cancer cell lines to identify multiple opportunities for drug repurposing: Primary screen for DAOY cells (AID 1347090).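 Note: series mostly up to about 46 µM; plate controls were DMSO for no effect and bortezomib for full effect; nearly all actives have a fitted effect of over 55% in size.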 A digest of the protocol: (§1)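 Cell viability, CellTiter-Glo luminescence; 500-1,000 cells/well, 8- or 11-point titration, 48 h compound exposure at 37 degrees C, 5% CO2. Controls: DMSO neutral, bortezomib 2.3 µM final as positive.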

Assay [5] is described as follows: qHTS of pediatric cancer cell lines to identify multiple opportunities for drug repurposing: Primary screen for SJ-GBM2 cells (AID 1347091).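 Note: plate controls were DMSO neutral control for no effect and bortezomib for full effect.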 A digest of the protocol: as §1
Assay [6] can be described thus: qHTS of pediatric cancer cell lines to identify multiple opportunities for drug repurposing: Primary screen for BT-37 cells (AID 1347094).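 Note: series mostly up to about 57 µM; plate controls were DMSO for no effect and bortezomib for full effect.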 The gist of the method: (§2)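 500-1,000 cells/well; 5 h pre-incubation 37 °C/5% CO2; compound pinned; 48 h; CellTiter-Glo, 15 min RT; luminescence. MIPE 11-pt from 0.78 nM, NPC 8-pt from 0.59 nM final. Bortezomib 2.3 µM final as positive control.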

The nature of assay [7]: qHTS of pediatric cancer cell lines to identify multiple opportunities for drug repurposing: Primary screen for NB-EBc1 cells (AID 1347095).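 Note: plate controls were DMSO neutral control for no effect and bortezomib for full effect.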 The gist of the method:
as §2

A short description of assay [8]: qHTS of pediatric cancer cell lines to identify multiple opportunities for drug repurposing: Primary screen for U-2 OS cells (AID 1347096).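 Note: plate controls were DMSO wells for no effect and bortezomib positive control wells for full effect; nearly all actives have a fitted effect of over 50% in size.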 The gist of the method: (§3)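 Cells (500-1,000/well) rested 5 h, then received compounds for 48 h; metabolically active cells were measured by CellTiter-Glo luminescence. Final concentrations spanned up to 46 µM (MIPE, 11-point) or 0.59 nM-46 µM (NPC, 8-point) in primary screens, 11-point in follow-ups.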

The nature of assay [9]: qHTS of pediatric cancer cell lines to identify multiple opportunities for drug repurposing: Primary screen for Saos-2 cells (AID 1347097). Note: % is set by controls: 0 for no effect and ±100 for the full control effect; nearly all actives have a fitted effect of over 40% in size. The gist of the method:
as §2

The nature of assay [10]: qHTS of pediatric cancer cell lines to identify multiple opportunities for drug repurposing: Primary screen for SK-N-SH cells (AID 1347098). Note: % is set by controls: 0 for no effect and ±100 for the full control effect; nearly all actives have a fitted effect of over 65% in size. A digest of the protocol:
as §3

The nature of assay [11]: qHTS of pediatric cancer cell lines to identify multiple opportunities for drug repurposing: Primary screen for NB1643 cells (AID 1347099).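 Note: plate controls were DMSO neutral control for no effect and bortezomib positive control for full effect; nearly all actives have a fitted effect of over 50% in size.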 The gist of the method:
as §2

A short description of assay [12]: qHTS of pediatric cancer cell lines to identify multiple opportunities for drug repurposing: Primary screen for LAN-5 cells (AID 1347100).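 Note: plate controls were DMSO neutral control for no effect and bortezomib positive control for full effect.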 The gist of the method: as §3
Assay [13] in a line: qHTS of pediatric cancer cell lines to identify multiple opportunities for drug repurposing: Primary screen for A673 cells (AID 1347092). Note: % is set by controls: 0 for no effect and ±100 for the full control effect; nearly all actives have a fitted effect of over 45% in size. The gist of the method:
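Cells are plated, rested 5 h, dosed by pintool, incubated 48 h, then lysed with CellTiter-Glo and read by luminescence. DMSO is the neutral control; bortezomib at 2.3 uM final is the positive control.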

Assay [14] can be described thus: qHTS of pediatric cancer cell lines to identify multiple opportunities for drug repurposing: Primary screen for SK-N-MC cells (AID 1347093).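 Note: series mostly up to about 46 µM; plate controls were DMSO neutral control for no effect and bortezomib for full effect.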 A digest of the protocol: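 Metabolically active cells were quantified by ATP-dependent luminescence (CellTiter-Glo, 15 min at room temperature) following 48 h treatment. Cells had been plated at 500-1,000 per well and settled for 5 h beforehand.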

Where “and” joins values, the source holds several entries; their conditions need not be identical. Equal entries are not always repeated. Inconclusive results are not listed. Values without a mark were called inactive. Calls of active or inactive are those of the source. Calls come from the whole dose curve; as a rule, active = well fitted curve in the direction sought with a large enough effect; inconclusive = small, poorly fitted or top-dose-only effect, or another doubt; inactive = no such curve, though single readings can be large; an effect the other way counts as inactive or inconclusive.

In the case of `CCOC(=O)[C@H](CCc1ccccc1)N[C@@H](C)C(=O)N1C(=O)N(C)C[C@H]1C(=O)O`, the Potency entry in assay [1], in [2], in assay [3], in assay [4], in assay [5] and in [6] was “inactive” throughout. The Potency entry in assay [7], in assay [8], in [9], in assay [10], in [11] and in [12] was “inactive” in each case.
`CCCc1c(OCCCCc2nn[nH]n2)ccc(C(C)=O)c1O`: the Potency entry in assay [1], in assay [2], in [3], in assay [4], in assay [5] and in assay [13] was “inactive” throughout. The Potency entry in [7], in assay [8], in assay [9], in [10] and in [11] was “inactive” throughout.
On to `NS(=O)(=O)c1cc2c(cc1Cl)NC(CSCc1ccccc1)=NS2(=O)=O`, for which the Potency result in assay [1], in [2], in assay [3], in [4], in assay [5] and in [14] was “inactive” each time. Further, the Potency result in assay [6], in assay [7], in [8], in [10], in assay [11] and in assay [12] was “inactive” throughout.
Regarding `O=c1[nH]c(=O)c2[nH]c(=O)[nH]c2[nH]1`, the Potency result in assay [1] was “inactive”. Besides, the activity change, negative = inhibition in assay [2] was -8.7% [at 9.2 µM]. Besides, the activity change, negative = cytotoxic in assay [3] was -9.56% [at 9.17 µM]; in assay [4] it was -3.8% [at 9.22 µM]; in assay [5], 1.34% [at 9.22 µM]; in assay [13], -14.8% [at 9.22 µM]; in assay [6], 0.299% [at 11.5 µM]; in assay [7] it was -4.54% [at 9.22 µM]. In addition, the activity change, negative = cytotoxic is -0.365% [at 9.22 µM] in assay [8], 13.8% [at 11.4 µM] in assay [10], -5.19% [at 9.22 µM] in assay [11] and 19.2% [at 9.22 µM] in assay [12].
As to `O=S(=O)(O)c1cc(I)c(O)c2ncccc12`, the Potency result in assay [1], in assay [2], in assay [3], in [4], in assay [5] and in assay [13] was “inactive” throughout. Besides, the Potency result in [7], in assay [8], in assay [9], in [10], in assay [11] and in [12] was “inactive” in each case.
In the case of `Nc1ccc(S(=O)(=O)Nc2ccc(Cl)nn2)cc1`, the Potency result in assay [1], in assay [2], in assay [3], in [4], in assay [5] and in assay [6] was “inactive” in each case. Besides, the Potency entry in [7], in assay [8], in [9], in assay [10], in assay [11] and in assay [12] was “inactive” throughout.
For `C[C@@H]1CCN(C(=O)[C@H](CCCN=C(N)N)NS(=O)(=O)c2cccc3c2NC[C@H](C)C3)[C@@H](C(=O)O)C1`, the Potency result in assay [1], in assay [2], in assay [3], in [4], in [5] and in assay [14] was “inactive” each time. Also, the Potency result in assay [6], in assay [7], in assay [8], in [9], in assay [10] and in assay [11] was “inactive” in each case. The Potency entry in [12] was “inactive”.
In the case of `COc1ccc2c(c1)C(=O)N(CCc1ccc(S(=O)(=O)NC(=O)NC3CCCCC3)cc1)C(=O)C2(C)C`, the Potency entry in assay [1], in assay [2], in [3], in assay [4], in assay [5] and in assay [13] was “inactive” each time. The Potency entry in [6], in assay [7], in [8], in assay [9], in assay [10] and in assay [11] was “inactive” in each case. Further, the Potency result in assay [12] is “inactive”.
For `Oc1cn2c(n1)Nc1ccc(Cl)c(Cl)c1C2`, the Potency in assay [1] was 18.4 nM (active) and 20.6 nM (active). For the same compound, the Potency entry in assay [2], in assay [3], in [4], in assay [5], in [13] and in assay [6] was “inactive” throughout. The Potency result in assay [7], in assay [8], in [9], in assay [11] and in assay [12] was “inactive” throughout.
With `COc1cc(C(=O)N2CCOCC2)cc(OC)c1OC`, the Potency entry in [1], in [2], in [3], in assay [4], in [5] and in assay [14] was “inactive” in each case. Also, the Potency entry in assay [6], in assay [7], in [8], in assay [9], in assay [10] and in assay [11] was “inactive” each time. Moreover, the Potency entry in [12] was “inactive”.
`NC(CSCC(=O)O)C(=O)O` (centres undefined): the Potency result in assay [1], in assay [2], in assay [3], in assay [4], in [5] and in assay [14] was “inactive” in each case. Moreover, the Potency entry in [6], in assay [7], in assay [8], in [9], in assay [10] and in assay [11] was “inactive” throughout. Besides, in assay [12], the Potency result is “inactive”.
In the case of `CC[C@@]1(c2ccccc2)NC(=O)N(C)C1=O`, the Potency entry in [1], in assay [2], in [3], in assay [4], in [5] and in [13] was “inactive” in each case. The Potency entry in [6], in assay [7], in assay [8], in assay [9], in assay [10] and in assay [11] was “inactive” each time. Moreover, the Potency entry in assay [12] is “inactive”.
Take `Nc1ccc(S(=O)(=O)NC(=O)c2ccccc2)cc1`: the Potency result in assay [1], in [2], in assay [3], in [4], in [5] and in assay [13] was “inactive” throughout. Besides, the Potency result in assay [7], in assay [8], in [9], in assay [10], in assay [11] and in assay [12] was “inactive” throughout.
In the case of `O=C1OC(OC(=O)c2cccnc2Nc2cccc(C(F)(F)F)c2)c2ccccc21` (centres undefined), the Potency result in [1], in assay [2], in assay [3], in assay [4], in [5] and in assay [6] was “inactive” in each case. The Potency result in assay [7], in [8], in assay [9], in assay [11] and in assay [12] was “inactive” each time.
`CC(=O)Oc1ccc(C2(c3ccc(OC(C)=O)cc3)C(=O)Nc3ccccc32)cc1`: the Potency entry in assay [1], in assay [2], in [3], in assay [4], in assay [5] and in assay [13] was “inactive” throughout. For the same compound, the Potency result in [6], in [7], in assay [8], in assay [9], in [10] and in assay [11] was “inactive” in each case. Also, in [12], the Potency entry was “inactive”.
`C=CCn1c(=O)n([C@@H]2O[C@H](CO)[C@@H](O)[C@H]2O)c2nc(N)[nH]c(=O)c21`: the Potency result in [1], in [2], in assay [3], in [4], in assay [5] and in assay [14] was “inactive” each time. The Potency result in [6], in [7], in [8], in assay [9], in [10] and in assay [11] was “inactive” throughout. Further, the Potency result in assay [12] is “inactive”.
Turning to `CC(C)(C)C(=O)NCCCC(=O)O`, the Potency entry in assay [1], in [2], in assay [3], in assay [4], in assay [5] and in assay [14] was “inactive” throughout. Moreover, the Potency entry in [6], in [7], in assay [8], in [9], in assay [10] and in assay [11] was “inactive” each time. Further, the Potency result in assay [12] was “inactive”.
As to `Oc1cccc(O)c1`, the Potency result in assay [1], in assay [2], in [3], in assay [4], in assay [5] and in assay [13] was “inactive” in each case. Moreover, the Potency result in [14], in assay [7], in assay [8], in assay [9], in [11] and in assay [12] was “inactive” throughout.
With `CCOc1ccc2ccccc2c1C(=O)N[C@@H]1C(=O)N2[C@@H]1SC(C)(C)[C@@H]2C(=O)O`, the Potency result in [1], in assay [2], in assay [3], in [4], in assay [5] and in assay [6] was “inactive” in each case. Moreover, the Potency entry in assay [7], in assay [8], in assay [9], in [10], in [11] and in assay [12] was “inactive” each time.

Source of the values: PubChem BioAssay (NCATS).
